In PubChem BioAssay AID624496 (National Center for Advancing Translational Sciences (NCATS), 2012):
Results filed as inconclusive are left out. Active and inactive are the calls of the source. The call rests on the fitted dose curve; in most records, active means well fitted inhibition curve with a large enough effect; inconclusive means small, poorly fitted or top-dose-only effect, or another doubt; inactive means no such curve, though single readings can be large or run the other way.

Target: D(2) dopamine receptor (Homo sapiens) (UniProt P14416)
Assay: HTS Assay for Allosteric Antagonists of the Human D2 Dopamine Receptor: SAR in Primary Assay.
Settings: HEK293 T-REx D2 cells, calcium flux, dopamine EC80 antagonism; activity, negative = inhibition: at 41.8 µM (top of the series) unless noted
Excerpt: Dopamine receptors (DARs) are involved in the etiology and/or therapy of a number of neuropsychiatric and endocrine disorders. For instance, all receptor-based antiparkinsonian drugs work via stimulating the D2 DAR subtype whereas all FDA-approved antipsychotic agents are antagonists of this receptor. […] There are three different types of allosteric modulators that we are seeking, two of which will stimulate or augment receptor signaling, allosteric agonists and potentiators, while the third, allosteric antagonists, will attenuate receptor signaling. The present project is looking for compound antagonism after an EC80 addition of dopamine by tracking calcium flux in a […], inducible Hek293 Trex D2 cell line, which act through an allosteric site. NIH Chemical Genomics Center [NCGC] NIH Molecular Libraries Probe Centers Network [MLPCN] MLPCN Grant: NS064831 Assay Submitter (PI): David Sibley
Freshly passaged cells are plated in 1536 well black, clear bottom plates at a density of 4000 cells/well in 3 ul of complete media containing 1x tetracycline inducer. After an overnight incubation at 30 deg C in 5% CO2, cells are loaded with 2 ul of the no wash Calcium Assay Kit (ABD Bioquest) and incubated at room temperature for 30 to 90 minutes. Agonist read: A 10 cycle (1 second/cycle) baseline measurement is taken and then the FDSS online 1536 pintool delivers 23 nl of compound library (as well as dopamine controls) to the plate. The plate is measured for kinetically at 1 cycle/sec for 180 seconds. Following the 180 second read, 1 ul of an EC80 (negative modulation assay) is delivered by an onboard pipette head. Measurements are taken kinetically for an additional 180 seconds.

Chain of D(2) dopamine receptor (Homo sapiens) (P14416 whole entry, looked up): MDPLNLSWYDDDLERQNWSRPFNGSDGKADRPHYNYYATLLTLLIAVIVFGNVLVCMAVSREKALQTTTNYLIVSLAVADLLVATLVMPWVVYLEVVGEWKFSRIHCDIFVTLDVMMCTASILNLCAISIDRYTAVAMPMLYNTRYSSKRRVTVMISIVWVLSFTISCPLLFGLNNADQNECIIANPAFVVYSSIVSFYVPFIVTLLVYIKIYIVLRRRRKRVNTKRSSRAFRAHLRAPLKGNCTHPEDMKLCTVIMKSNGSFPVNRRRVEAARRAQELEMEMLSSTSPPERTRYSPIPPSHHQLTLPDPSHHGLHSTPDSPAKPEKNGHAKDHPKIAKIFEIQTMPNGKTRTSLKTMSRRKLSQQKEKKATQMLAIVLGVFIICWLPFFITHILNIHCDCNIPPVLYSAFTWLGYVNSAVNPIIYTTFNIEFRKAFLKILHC

Potency, active:
CCN1C(=O)c2ccccc2S(=O)c2ccc(C(=O)NCc3ccc(C#N)cc3)cc21 (stereo not given) 141 nM
CCN1C(=O)c2ccccc2S(=O)c2ccc(C(=O)NCc3ccc(C(C)(C)C)cc3)cc21 (stereo not given) 353 nM
CCN1C(=O)c2ccccc2S(=O)c2ccc(C(=O)NCc3ccc(S(C)(=O)=O)cc3)cc21 (stereo not given) 560 nM
CN1C(=O)c2ccccc2[S@](=O)c2ccc(C(=O)NCc3cccnc3)cc21 177 nM
COc1ccc(CNC(=O)c2ccc3c(c2)NC(=O)c2ccccc2S3=O)cc1 (stereo not given) 141 nM
CN1C(=O)c2ccccc2S(=O)c2ccc(C(=O)NCCc3cccs3)cc21 (stereo not given) 88.7 nM
CCN1C(=O)c2ccccc2[S@](=O)c2ccc(C(=O)NCc3ccc(F)cc3)cc21 353 nM
CCN1C(=O)c2ccccc2Sc2ccc(C(=O)NCc3ccc(OC)cc3)cc21 887 nM
CN1C(=O)c2ccccc2[S@](=O)c2ccc(C(=O)NCCN3CCCC3)cc21 4450 nM
CN1C(=O)c2ccccc2[S@](=O)c2ccc(C(=O)NCc3ccc(Br)cc3)cc21 70.5 nM
CN1C(=O)c2ccccc2[S@@](=O)c2ccc(C(=O)NCCc3cccs3)cc21 88.7 nM
CN1C(=O)c2ccccc2[S@](=O)c2ccc(C(=O)NCc3ccc(Cl)cc3)cc21 445 nM
CN1C(=O)c2ccccc2S(=O)c2ccc(C(=O)NCCN3CCCCC3)cc21 (stereo not given) 112 nM
CCN1C(=O)c2ccccc2S(=O)c2ccc(C(=O)NCc3ccc(OC)cc3)cc21 (stereo not given) 88.7 nM
CCN1C(=O)c2ccccc2S(=O)c2ccc(C(=O)NCc3ccccc3)cc21 (stereo not given) 705 nM
CCN1C(=O)c2ccccc2S(=O)c2ccc(C(=O)NCc3ccc4c(c3)OCO4)cc21 (stereo not given) 112 nM
CCN1C(=O)c2ccccc2S(=O)c2ccc(C(=O)NC(C)c3ccccc3)cc21 (stereo not given) 353 nM
CN1C(=O)c2ccccc2S(=O)c2ccc(C(=O)NCc3ccccc3)cc21 (stereo not given) 560 nM
CCCN1C(=O)c2ccccc2S(=O)c2ccc(C(=O)NCc3ccc(OC)cc3)cc21 (stereo not given) 1770 nM
CN1C(=O)c2ccccc2S(=O)c2ccc(C(=O)NCCN3CCCC3)cc21 (stereo not given) 280 nM
CCN1C(=O)c2ccccc2[S@](=O)c2ccc(C(=O)NCc3ccc(C#N)cc3)cc21 223 nM
CN1C(=O)c2ccccc2S(=O)c2ccc(C(=O)NCc3cccc(Cl)c3)cc21 (stereo not given) 280 nM
CN1C(=O)c2ccccc2S(=O)c2ccc(C(=O)Nc3ccccc3)cc21 (stereo not given) 280 nM
COc1ccc(CNC(=O)c2ccc3c(c2)N(C)C(=O)c2ccccc2S3=O)cc1 (stereo not given) 112 nM
CCN1C(=O)c2ccccc2S(=O)c2ccc(C(=O)NCc3ccc(F)cc3)cc21 (stereo not given) 705 nM
CCN1C(=O)c2ccccc2S(=O)c2ccc(C(=O)Nc3ccccc3)cc21 (stereo not given) 141 nM
CCN1C(=O)c2ccccc2S(=O)c2ccc(C(=O)NCc3ccc(SC)cc3)cc21 (stereo not given) 223 nM
CCN1C(=O)c2ccccc2[S@](=O)c2ccc(C(=O)NCc3ccc(OC)cc3)cc21 8870 nM
CCN1C(=O)c2ccccc2S(=O)c2ccc(C(=O)Nc3ccc(OC)cc3)cc21 (stereo not given) 887 nM
CCN1C(=O)c2ccccc2[S@](=O)c2ccc(C(=O)N[C@H](C)c3ccc(Br)cc3)cc21 8870 nM
CN1C(=O)c2ccccc2S(=O)c2ccc(C(=O)NCc3ccccn3)cc21 (stereo not given) 223 nM

activity, negative = inhibition, 23.4%:
CCN1C(=O)c2ccccc2S(=O)c2ccc(C(=O)NCc3cc(OC)c(OC)c(OC)c3)cc21 (stereo not given)

activity, negative = inhibition, active:
CN1C(=O)c2ccccc2S(=O)c2ccc(C(=O)NCc3cccnc3)cc21 (stereo not given) -114% [at 4.65 µM]
CCN1C(=O)c2ccccc2S(=O)c2ccc(C(=O)NCc3ccccc3OC)cc21 (stereo not given) -21.4%
CN(C)CCCNC(=O)c1ccc2c(c1)N(C)C(=O)c1ccccc1S2=O (stereo not given) -85.7% [at 4.65 µM]

activity, negative = inhibition, 5.87% [at 4.65 µM]:
CCN1C(=O)c2ccccc2S(=O)c2ccc(C(=O)NCc3ccc(C)cc3)cc21 (stereo not given)

activity, negative = inhibition, -114%:
COc1ccc(CNC(=O)c2cccc(N3C(=O)c4ccccc4C3=O)c2)cc1

activity, negative = inhibition, -112%:
CCN1C(=O)c2ccccc2[S@@](=O)c2ccc(C(=O)NCc3ccc(OC)cc3)cc21

activity, negative = inhibition, -112% [at 4.65 µM]:
CCN1C(=O)c2ccccc2S(=O)c2ccc(C(=O)N(C)Cc3ccc(OC)cc3)cc21 (stereo not given)

activity, negative = inhibition, -113%:
CCN1C(=O)c2ccccc2S(=O)(=O)c2ccc(C(=O)NCc3ccc(OC)cc3)cc21
